The structures appear in SMILES notation. Screen size: about 320,000 compounds; about 2,100 (0.66%) were called active. Inconclusive results (about 53%) are left out. Calls follow the shape of the dose curve; as a rule, active = well fitted inhibition curve with a large enough effect in the signal ratio, with a control signal flat (not every such curve was filed as active); inconclusive = small, poorly fitted or top-dose-only effect, or effect the other way, or a change in a side signal; inactive = flat fitted curve, though single readings scatter; the % refers to the signal ratio. The sample as a whole holds a higher share of actives than the screen did.
Potency is read from the fitted curve at half-maximal effect.

The experiment can be described thus: qHTS Assay for Lipid Storage Modulators in Drosophila S3 Cells.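 As to cell number change: cells counted by Cell Tracker Red CMTPX staining in the red channel.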 As to lipid storage change, negative = inhibition: % is scaled to controls: 0 for no effect and ±100 for the full control effect. Conditions: BODIPY lipid droplet fluorescence, 18-24 h, cells fed with added oleic acid; cell number change: measured here: cell count max response; series mostly up to 46.1 µM; lipid storage change, negative = inhibition: at the top concentration. The procedure, abridged:
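Drosophila S3 cells loaded with oleic acid (400 uM, as added) and compounds at several concentrations; lipid droplets imaged by 488-nm laser-scanning cytometry, 500–530 nm intensity and object ratio to cell channel. Percent activity normalized to 20 uM Triacsin C.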
Turning to `O=C(NCc1ccco1)C1CCCN1C(=O)Nc1cccc(Cl)c1` (stereo not drawn), the “lipid storage change, negative = inhibition” value was 10.9% (inactive) and the cell number change was 3.19%. Turning to `COC(=O)CCN(C(=O)c1ccc(OC(C)=O)cc1)c1ccccn1`, the “lipid storage change, negative = inhibition” value is 2.15% (inactive) and the cell number change is 6.03%. Consider `CC(C)(C)c1ccc(/C=N/NC(=O)c2ccccn2)cc1`, for which the “lipid storage change, negative = inhibition” value is 13.5% (inactive) and the cell number change is 6.33%. With `Cc1cc(C)c(-c2csc(NC(=O)/C=C/c3cccs3)n2)c(C)c1`, the Potency is 16.4 µM (active) and the cell number change stood at -27.5%.

With `CCOC(=O)C1(Cc2cccc(Cl)c2)CCCN(C(=O)c2cn[nH]c2)C1` (stereo not drawn), the “lipid storage change, negative = inhibition” value is -0.385% (inactive) and the cell number change came out at -11.4%.

Turning to `O=C1CCCC(O)=C1N=Nc1c(Cl)cc(Cl)cc1Cl`, the “lipid storage change, negative = inhibition” value is 17.9% (inactive) and the cell number change was 2.67%. With `COc1ccccc1NS(=O)(=O)c1cc(NC(=O)CCNC(C)=O)ccc1C`, the compound was called inactive and the cell number change is 9.21%. For `N#Cc1nc(-c2cccs2)oc1NCc1ccc(Cl)cc1`, the compound was called inactive. As for `Cc1cc(=O)[nH]c(SCC(=O)c2ccc3c(c2)NC(=O)CO3)n1`, the “lipid storage change, negative = inhibition” value was 1.83% (inactive) and the cell number change was 4.71%. As for `CC(C)(C)OC(=O)NCCCC[C@H](NC(=O)c1[nH]cnc1C(=O)Nc1ccc(CNC(=O)OC(C)(C)C)cc1)C(=O)OC(C)(C)C`, the “lipid storage change, negative = inhibition” value is -17.4% (inactive).

Consider `CCN1CCN(c2ccc(S(=O)(=O)N3CCCCC3)cc2NC(=O)c2ccc(F)cc2)CC1`, for which the “lipid storage change, negative = inhibition” value is 16% (inactive). For the compound `COc1ccc(N2CCCn3c2nc2c3c(=O)n(CCN3CCOCC3)c(=O)n2C)cc1`, the “lipid storage change, negative = inhibition” value was -1% (inactive) and the cell number change was determined as -8.81%. With `O=C(CC12CC3CC(CC(C3)C1)C2)Nc1c(F)cccc1F`, the “lipid storage change, negative = inhibition” value is -2.56% (inactive) and the cell number change worked out at -17.2%. Consider `CCOC(=O)c1sc(N2N=C(C)/C(=C\c3ccc(OCC(=O)OC)cc3)C2=O)nc1C`, for which the “lipid storage change, negative = inhibition” value is -3.19% (inactive) and the cell number change was 0.316%. Regarding `Fc1cccc(COc2ccccc2CNc2ccccc2)c1`, the “lipid storage change, negative = inhibition” value is -3.76% (inactive) and the cell number change came out at -10%.

As to `O=C(COc1ccccc1)Nc1nc(-c2ccc(S(=O)(=O)N3CCOCC3)cc2)cs1`, the “lipid storage change, negative = inhibition” value is 24.2% (inactive) and the cell number change stood at -17.5%.

As for `CN1CCN(NC(=O)c2cc(-c3ccccn3)nc3ccccc23)CC1`, the “lipid storage change, negative = inhibition” value is 6.1% (inactive) and the cell number change is 28.4%. On to `Cc1nc(Cc2ccc(OC(C)C)cc2)[nH]c(=O)c1CC(=O)O`, for which the result was inactive and the cell number change is 12.4%. Consider `CCOc1ccc(N(C(C)C(=O)NC2CCCCCC2)S(C)(=O)=O)cc1` (stereo not drawn), for which the outcome was inactive. On to `Cc1cccc([C@@H]2[C@@H]3C(=O)N(Cc4ccccc4)C(=O)[C@@H]3[C@]3(Cc4ccccc4)C(=O)N(c4ccc(C(F)(F)F)cc4)C(=O)N23)c1`, for which the result was inactive and the cell number change came to 5.02%. As to `O=C(Nc1ccccc1)Nc1nnc(Cc2ccc(F)cc2)s1`, the Potency is 0.103 µM (active) and the cell number change is 14%.

`CC1CCCCC1NC(=O)CSc1nc2ccccc2[nH]1` (stereo not drawn): the “lipid storage change, negative = inhibition” value is 5.65% (inactive) and the cell number change stood at 3.6%. For `CCn1c(CSc2nc(C)cs2)nc2cc(S(=O)(=O)N(C)C)ccc21`, the “lipid storage change, negative = inhibition” value is -12.7% (inactive) and the cell number change was -5.93%. On to `COc1ccc(C(=O)NC(=S)NNC(=O)c2ccco2)cc1`, for which the compound was classed as inactive and the cell number change is -19.8%. Turning to `CCCCNc1c(-c2ccc(-c3cccc(Cl)c3)cc2)nc2ccccn12`, the Potency is 23.1 µM (active) and the cell number change was 5.08%. `COc1cc(NC(=O)CCc2nnc3ccc(N4CCN(C)CC4)nn23)cc(OC)c1`: the compound was called inactive and the cell number change worked out at -14.7%. With `CCCCOC(=O)Nc1nnc(COc2ccccc2)s1`, the “lipid storage change, negative = inhibition” value was 8.5% (inactive) and the cell number change came to -19.4%. Take `Cc1ccc(Nc2nc(N)nc(CN3CCN(C)CC3)n2)cc1`: the Potency was 25.9 µM (active) and the cell number change was -12%. On to `CC1(C)CC(CC(=O)O)CC(C)(C)N1`, for which the “lipid storage change, negative = inhibition” value is -1.16% (inactive) and the cell number change came out at 0.961%. For `COC(=O)c1ccc(/C=C/C(=O)O)cc1` the same measures were 3.31% (inactive) and 2.73%. For the compound `Cc1cc2cc(CN(Cc3cccs3)S(=O)(=O)c3ccc4c(c3)OCCO4)c(=O)[nH]c2cc1C`, the “lipid storage change, negative = inhibition” value is 19.7% (inactive) and the cell number change is 5.28%. With `COc1cc(C#N)ccc1OCC(=O)NCc1cccs1`, the call was inactive. As for `COCCN1CN=C(Nc2nc(C)c3ccc(C)cc3n2)NC1`, the “lipid storage change, negative = inhibition” value was 7.94% (inactive) and the cell number change worked out at 3.94%. On to `OC(CN1CCN(Cc2ccccc2)CC1)c1ccc(F)cc1` (stereo not drawn), for which the “lipid storage change, negative = inhibition” value is 2.63% (inactive) and the cell number change was 22.1%. Take `O=C(OCCOCCN=C1NS(=O)(=O)c2ccccc21)c1ccc(F)cc1`: the Potency was 1.64 µM (active) and the cell number change worked out at 13.2%. Turning to `Cc1nn(C(C)CC(=O)O)c(C)c1C` (stereo not drawn), the Potency is 23.1 µM (active). For `O=C(NCCCN1CCCC1=O)c1cc(S(=O)(=O)N2CCOCC2)ccc1Cl`, the “lipid storage change, negative = inhibition” value is -23.3% (inactive) and the cell number change is 15%. For `COC(=O)c1cn(NC(=O)/C=C/c2ccc(OC)c(OC)c2)c(=O)c2ccccc12` the same measures were -1.77% (inactive) and -14.9%. On to `Cc1cc(C(=O)NCc2ccccc2)no1`, for which the “lipid storage change, negative = inhibition” value is -20.2% (inactive). Regarding `COc1ccccc1C1NC(=O)NC(C)=C1C(C)=O` (stereo not drawn), the Potency was 14.6 µM (active) and the cell number change is 6.66%. As to `Cc1cccc(-n2c(SCc3cc(=O)n4ccsc4n3)nc3ccccc32)c1`, the Potency is 14.6 µM (active) and the cell number change turned out to be -9.74%. Consider `CN1C(CC(=O)c2ccccc2)CCCC1CC(O)c1ccccc1` (stereo not drawn), for which the Potency was 18.4 µM (active) and the cell number change was -3.64%. On to `COc1ccc(CC(=O)Nc2cccc(S(=O)(=O)N3CCOCC3)c2)cc1OC`, for which the Potency was 23.1 µM (active) and the cell number change is -21.4%. Consider `O=C(CSc1nnc([C@@H]2CCCN2)o1)c1ccc(Cl)cc1`, for which the “lipid storage change, negative = inhibition” value was 14.1% (inactive) and the cell number change was 3.48%.

As to `Cc1cccc(C(=O)Nc2sc3c(c2C#N)CCCCC3)c1`, the “lipid storage change, negative = inhibition” value was -3.22% (inactive) and the cell number change is -20.2%.

For the origin of these results see PubChem BioAssay AID2685 (National Center for Advancing Translational Sciences (NCATS), 2010).
